Holding throughout (experiment): NCI-60 one-dose screen, 48 h (100 = growth as untreated, 0 = no growth, -100 = all killed)
Holding throughout (conditions): 10 µM unless noted

Assay [1] concerns SR leukemia.
Assay [2] relates to RPMI-8226 leukemia.
The subject of assay [3] is OVCAR-8 ovarian.
Assay [4] relates to OVCAR-5 ovarian.
Assay [5] relates to OVCAR-4 ovarian.
In assay [6] the test system is SK-OV-3 ovarian.
For assay [7], the system named is IGROV1 ovarian.
Assay [8] has as its system OVCAR-3 ovarian.
Assay [9] concerns HS 578T breast.
In assay [10] the test system is NCI/ADR-RES ovarian.
The test system of assay [11] is T-47D breast.
The test system of assay [12] is BT-549 breast.
Assay [13] has as its system MDA-MB-435 melanoma.
The test system of assay [14] is SW-620 colon.
For assay [15], the system named is MCF7 breast.
Assay [16] has as its system HCT-116 colon.
Assay [17] relates to HCC-2998 colon.
Assay [18] concerns KM12 colon.

About 83,000 compounds went through this panel and 20% of them were active in at least one assay; those are over-represented in the sample as a whole.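 For each line, cells grew in 96-well plates with the test compound present at a single concentration for 48 hours.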 Values without a mark were called inactive. Calls of active or inactive are those of the source. How the source made its calls: active means growth percent below 10; inactive means the rest.

`O=C1c2cc3c(cc2-c2c1c1cc(Cl)c(Cl)cc1c(=O)n2C[C@H](O)CO)OCO3`: the growth was -23.2% (active) in assay [1]; -8.53% (active) in assay [2]; -20.2% (active) in [3]; -23% (active) in assay [4]; -51.8% (active) in assay [5]; -54% (active) in [6]. In addition, the growth in assay [7] is -2.45% (active); in assay [8] it was -54.2% (active); in assay [9], 33%; in assay [10] it was -29.4% (active); in assay [11], -20.2% (active); in [12], -10.3% (active). Moreover, the growth in assay [13] was -24.8% (active); in [14], 12.7%; in assay [15], -0.37% (active); in assay [16], -25.4% (active); in assay [17] it was -5.57% (active); in assay [18], -21% (active).
As to `O=C1O[C@H]([C@H](O)CO)C(O)=C1O`, the growth in assay [1] was 88.5%; in assay [2] it was 99.1%; in assay [3], 97%; in assay [4] it was 101%; in assay [5], 119%; in assay [6] it was 112%. Moreover, the growth is 104% in assay [7]; 104% in [8]; 117% in [9]; 96.6% in [10]; 114% in [11]; 93.1% in assay [12]. Besides, the growth was 106% in [13]; 87.3% in assay [14]; 103% in [15]; 98.2% in assay [16]; 98.3% in assay [17]; 103% in assay [18].
On to `ClC1=C2NC=NC2n2c(nnc2-c2ccc(Cl)cc2)N1` (configuration not stated), for which the growth in assay [1] was 91.9%; in assay [2], 89.2%; in assay [3], 96.9%; in assay [4], 110%; in assay [5] it was 116%; in assay [6] it was 105%. The growth in [7] is 119%; in [8], 120%; in [9] it was 112%; in [10], 108%; in assay [11], 90.8%; in [12] it was 101%. For the same compound, the growth in assay [13] was 99.9%; in assay [14] it was 115%; in assay [15], 85.6%; in [16] it was 98.5%; in [17] it was 102%; in assay [18], 99.6%.
Consider `Cc1cc2cc3cc(C)c(N(C)C)cc3nc2cc1N(C)C`, for which the growth was 25% in [1]; -0.205% (active) in assay [2]; 22.5% in [3]; 53.9% in [4]; 32.4% in assay [5]; 17.7% in assay [6]. The growth in assay [7] was -13.8% (active); in assay [8], -25.5% (active); in assay [9] it was 31.7%; in [10], 82.5%; in [11] it was 7.76% (active); in [12], -11.6% (active). The growth was 29.1% in assay [13]; 17.7% in assay [14]; 13.5% in assay [15]; 13.7% in assay [16]; 23.7% in [17]; 3.92% (active) in [18].
For the compound `CCOC(=O)C(Cc1cc(I)c(O)c(I)c1)NC(=O)c1ccccc1` (configuration not stated), the growth is 88.9% in assay [1]; 89.5% in assay [2]; 97.7% in assay [3]; 96.1% in assay [4]; 108% in assay [5]; 94.1% in [6]. In addition, the growth was 99% in assay [7]; 108% in assay [8]; 87% in assay [9]; 106% in assay [10]; 86.6% in assay [11]; 101% in assay [12]. Further, the growth was 100% in [13]; 94.4% in [14]; 92.5% in assay [15]; 96.2% in assay [16]; 119% in assay [17]; 102% in assay [18].
Turning to `COC1/C=C\OC2(C)Oc3c(C)c(O)c4c(O)c(c(CN(C)CCO)c(O)c4c3C2=O)NC(=O)/C(C)=C\C=C/C(C)C(O)C(C)C(O)C(C)C(OC(C)=O)C1C` (configuration not stated), the growth in [1] is 91.2%; in assay [2], 86.4%; in [3], 90.7%; in assay [4], 91.7%; in [5] it was 84.5%; in assay [6], 96.6%. The growth is 95.9% in assay [7]; 111% in assay [8]; 104% in [9]; 103% in assay [10]; 89.3% in assay [11]; 105% in assay [12]. The growth in assay [13] was 111%; in assay [14], 105%; in assay [15] it was 91.6%; in assay [16], 107%; in assay [17], 121%; in [18], 106%.
Turning to `CCC(=O)OCc1cccc(OC)c1`, the growth is 116% in [1]; 84.8% in assay [2]; 98.2% in assay [3]; 118% in assay [4]; 94.6% in assay [5]; 103% in assay [6]. Besides, the growth was 81% in assay [7]; 107% in assay [8]; 101% in [9]; 106% in [10]; 95.3% in assay [11]; 103% in assay [12]. Besides, the growth was 97.7% in [13]; 108% in [14]; 105% in assay [15]; 95.1% in assay [16]; 101% in assay [17]; 108% in [18].
As for `COc1ccc(/C(=C/c2ccc3ccccc3c2)c2nn[nH]n2)cc1OC`, the growth is 15% in assay [1]; 16.6% in assay [2]; 40.5% in [3]; 60% in [4]; 62.7% in [5]; 39% in assay [6]. Also, the growth in [7] was 48.7%; in [8], -17.3% (active); in [9], 36.5%; in assay [10] it was -15.4% (active); in [11], 36.1%; in assay [12] it was 40.3%. The growth in assay [13] was -41% (active); in assay [14], 29.2%; in [15], 52.3%; in assay [16], 17.7%; in assay [17], 55.4%; in assay [18], 24.5%.
As to `CN1/C(=C\C=C\C2=[N+](C)c3ccccc3C2(C)C)C(C)(C)c2ccccc21`, the growth in assay [1] is -32.8% (active); in assay [2] it was -8.69% (active); in assay [3] it was 1.34% (active); in assay [4], 20.9%; in [5], 10.5%; in assay [6], -2.66% (active). Also, the growth was 2.4% (active) in [7]; 2.1% (active) in assay [8]; 23.4% in [9]; 14.3% in [10]; -9.24% (active) in assay [11]; -17.7% (active) in assay [12]. In addition, the growth was -48.9% (active) in [13]; 8.18% (active) in assay [14]; -2.53% (active) in assay [15]; 0.854% (active) in assay [16]; -60.8% (active) in assay [17]; -64.9% (active) in assay [18].

Values taken from PubChem BioAssay (NCI).
